# Inconclusive results are not listed. The source made the active and inactive calls. Unless noted, calls come from the whole dose curve.
# Experiment: qHTS assay for small molecule agonists of the antioxidant response element (ARE) signaling pathway - cell viability counter screen (AID 743203); note: nearly all actives have a fitted effect of over 55% in size
# Conditions: ARE-bla HepG2 viability, CellTiter-Glo luminescence, 16 h; series mostly up to 73.3 µM
# In short: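 ATP content via CellTiter-Glo luminescence served as the viability measure. Cells: ARE-bla HepG2, 2,000 per well. Exposure: 16 hrs, 37C/5% CO2.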
# % is set by controls: 0 for no effect and ±100 for the full control effect.
SMILES,outcome,"viability change, negative = cytotoxic"
C[Si]1(C)N[Si](C)(C)N[Si](C)(C)N1,inactive,
O=C(COCCOCCOCC(=O)Nc1c(I)cc(I)c(C(=O)O)c1I)Nc1c(I)cc(I)c(C(=O)O)c1I,inactive,
C[C@H]1O[C@H](O[C@H]2[C@H](O)[C@@H](O)[C@@H](O[C@H]3[C@H](O)[C@@H](O)[C@H](O)O[C@@H]3CO)O[C@@H]2CO)[C@H](O)[C@@H](O)[C@@H]1N[C@H]1C=C(CO)[C@@H](O)[C@H](O)[C@H]1O,inactive,
CCCCCC1CCCC(=O)O1 (configuration not stated),inactive,
Nc1cc(Cl)cc(S(=O)(=O)O)c1O,inactive,
Cc1oc(=O)oc1CN1CCN(c2cc3c(cc2F)c(=O)c(C(=O)O)c2n3C(C)S2)CC1 (configuration not stated),inactive,
COC(OC)C(C)c1ccccc1 (configuration not stated),inactive,
CCNC(=O)/C=C/c1cccc(Br)c1,inactive,
N#CCCOCCOCCC#N,inactive,
Nc1ccc(S(=O)(=O)NC(=O)c2ccccc2)cc1,inactive,
CCCOC(=O)CCCCC(=O)OCCC,inactive,
COc1cc(C=O)ccc1OC(=O)C(C)C,inactive,
CCC(O)C(C)(C)C (configuration not stated),inactive,
O=C(O)c1c(Cl)ccc(Cl)c1Cl,inactive,
CC(C)CCC(=O)CCC(C)C,inactive,
Cc1cc(O)c2c(c1)C(=O)c1cccc(O)c1C2=O,inactive,
O=[Si]=O,inactive,
CCC(=O)OCCC(C)CCC=C(C)C (configuration not stated),inactive,
C=CCOc1c(Br)cc(Br)cc1Br,inactive,

SMILES,outcome,"viability change, negative = cytotoxic"
C=CCOc1c(Br)cc(C(C)(C)c2cc(Br)c(OCC=C)c(Br)c2)cc1Br,inactive,
COc1cc2c3cc1Oc1cc(ccc1O)C[C@@H]1c4c(cc(OC)c(O)c4Oc4ccc(cc4)C[C@@H]3N(C)CC2)CC[N+]1(C)C,inactive,
Cc1ccccc1N1CCN(CCc2nnc3n2CCCC3)CC1,inactive,
NS(=O)(=O)c1cc2c(cc1Cl)NC(CC1CCCC1)NS2(=O)=O (configuration not stated),inactive,
CC(=O)c1ccc(OCC(=O)N2CCCCC2)cc1,inactive,
O=S(=O)(O)CCO,inactive,
CNCc1ccccc1,inactive,
CN=C(NC#N)NCCSCc1csc(N=C(N)N)n1,inactive,
C=C[Si](C)(C)O[Si](C)(C)C=C,inactive,
COc1ccc(N=Nc2cc(C)c(N=Nc3ccc(S(=O)(=O)O)cc3)cc2OC)cc1,inactive,
O=C1OC(=O)c2ccccc21,inactive,
CC(=O)OC(C)c1ccccc1 (configuration not stated),inactive,
O=S1(=O)CCCC1,inactive,
Cc1cccc(C(=O)O)c1[N+](=O)[O-],inactive,
NC(=O)C1(N2CCCCC2)CCN(CCCC(=O)c2ccc(F)cc2)CC1,inactive,
O=C(/C=C/c1ccccc1)NCCO,inactive,
O=C(O)Cc1cccc(-c2cc(CCCCCCc3ccc(O[C@H]4O[C@H](CO)[C@@H](O)[C@H](O)[C@@H]4O)c(-c4cccc(CC(=O)O)c4)c3)ccc2O[C@H]2O[C@H](CO)[C@@H](O)[C@H](O)[C@@H]2O)c1,,-4.49% [at 0.756 µM] (inactive)
O=C(Oc1ccccc1C(=O)O)c1ccccc1O,inactive,
CN[C@@H]1[C@H](O)[C@H](NC)[C@H]2O[C@@]3(O)C(=O)C[C@@H](C)O[C@H]3O[C@@H]2[C@H]1O,inactive,

# Experiment: qHTS assay for small molecule activators of the heat shock response signaling pathway - cell viability counter screen (AID 743209; active = well fitted cell-killing curve with a large enough effect in the repeat runs; note: nearly all actives have a fitted effect of over 50% in size)
# Conditions: HSE-bla HeLa viability, CellTiter-Glo luminescence, 5 h; series mostly up to 62.6 µM
# In short: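 Compounds dissolved in DMSO were added to overnight-plated HSE-bla HeLa cells and left 5 h at 37 C. Cell viability was quantified by luminescence using CellTiter-Glo.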
SMILES,outcome,"activity change, negative = cytotoxicity"
C[Si]1(C)N[Si](C)(C)N[Si](C)(C)N1,inactive,
O=C(COCCOCCOCC(=O)Nc1c(I)cc(I)c(C(=O)O)c1I)Nc1c(I)cc(I)c(C(=O)O)c1I,inactive,
CCCCCC1CCCC(=O)O1 (configuration not stated),inactive,
Nc1cc(Cl)cc(S(=O)(=O)O)c1O,inactive,
Cc1oc(=O)oc1CN1CCN(c2cc3c(cc2F)c(=O)c(C(=O)O)c2n3C(C)S2)CC1 (configuration not stated),inactive,
COC(OC)C(C)c1ccccc1 (configuration not stated),inactive,
CCNC(=O)/C=C/c1cccc(Br)c1,inactive,
N#CCCOCCOCCC#N,inactive,
Nc1ccc(S(=O)(=O)NC(=O)c2ccccc2)cc1,inactive,
CCCOC(=O)CCCCC(=O)OCCC,inactive,
COc1cc(C=O)ccc1OC(=O)C(C)C,inactive,
CCC(O)C(C)(C)C (configuration not stated),inactive,
O=C(O)c1c(Cl)ccc(Cl)c1Cl,inactive,
CC(C)CCC(=O)CCC(C)C,inactive,
Cc1cc(O)c2c(c1)C(=O)c1cccc(O)c1C2=O,inactive,
O=[Si]=O,inactive,
CCC(=O)OCCC(C)CCC=C(C)C (configuration not stated),inactive,

SMILES,outcome,"activity change, negative = cytotoxicity"
C=CCOc1c(Br)cc(Br)cc1Br,inactive,
C=CCOc1c(Br)cc(C(C)(C)c2cc(Br)c(OCC=C)c(Br)c2)cc1Br,inactive,
COc1cc2c3cc1Oc1cc(ccc1O)C[C@@H]1c4c(cc(OC)c(O)c4Oc4ccc(cc4)C[C@@H]3N(C)CC2)CC[N+]1(C)C,inactive,
Cc1ccccc1N1CCN(CCc2nnc3n2CCCC3)CC1,inactive,
CC(=O)c1ccc(OCC(=O)N2CCCCC2)cc1,inactive,
O=S(=O)(O)CCO,inactive,
CN=C(NC#N)NCCSCc1csc(N=C(N)N)n1,inactive,
C=C[Si](C)(C)O[Si](C)(C)C=C,inactive,
COc1ccc(N=Nc2cc(C)c(N=Nc3ccc(S(=O)(=O)O)cc3)cc2OC)cc1,inactive,
O=C1OC(=O)c2ccccc21,inactive,
CC(=O)OC(C)c1ccccc1 (configuration not stated),inactive,
Cc1cccc(C(=O)O)c1[N+](=O)[O-],inactive,
NC(=O)C1(N2CCCCC2)CCN(CCCC(=O)c2ccc(F)cc2)CC1,inactive,
O=C(/C=C/c1ccccc1)NCCO,inactive,
O=C(O)Cc1cccc(-c2cc(CCCCCCc3ccc(O[C@H]4O[C@H](CO)[C@@H](O)[C@H](O)[C@@H]4O)c(-c4cccc(CC(=O)O)c4)c3)ccc2O[C@H]2O[C@H](CO)[C@@H](O)[C@H](O)[C@@H]2O)c1,,-0.941% [at 0.55 µM] (inactive)
O=C(Oc1ccccc1C(=O)O)c1ccccc1O,inactive,
CN[C@@H]1[C@H](O)[C@H](NC)[C@H]2O[C@@]3(O)C(=O)C[C@@H](C)O[C@H]3O[C@@H]2[C@H]1O,inactive,

# Source: PubChem BioAssay (Tox21)
